Assay results taken from PubChem BioAssay (NCI).
This is part of a sample that, as a whole, favours compounds with a hit. Of some 83,000 tested, about 20% had one in any assay.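 48-hour exposure, single concentration, 96-well plates; percent growth endpoint where 0 means no net growth. Active: below 10.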 Unmarked numbers belong to inactive results. Activity calls are given as the source filed them.

Legend:
Assay in all cases: NCI-60 one-dose screen, 48 h (100 = growth as untreated, 0 = no growth, -100 = all killed)
[1] = system: SR leukemia; details: 10 µM unless noted
[2] = system: RPMI-8226 leukemia; details: 10 µM unless noted
[3] = system: OVCAR-8 ovarian; details: 10 µM unless noted
[4] = system: OVCAR-5 ovarian; details: 10 µM unless noted
[5] = system: OVCAR-4 ovarian; details: 10 µM unless noted
[6] = system: SK-OV-3 ovarian; details: 10 µM unless noted
[7] = system: IGROV1 ovarian; details: 10 µM unless noted
[8] = system: OVCAR-3 ovarian; details: 10 µM unless noted
[9] = system: HS 578T breast; details: 10 µM
[10] = system: NCI/ADR-RES ovarian; details: 10 µM unless noted
[11] = system: T-47D breast; details: 10 µM unless noted
[12] = system: BT-549 breast; details: 10 µM unless noted
[13] = system: MDA-MB-435 melanoma; details: 10 µM unless noted
[14] = system: SW-620 colon; details: 10 µM unless noted
[15] = system: MCF7 breast; details: 10 µM unless noted
[16] = system: HCT-116 colon; details: 10 µM unless noted
[17] = system: HCC-2998 colon; details: 10 µM unless noted
[18] = system: KM12 colon; details: 10 µM unless noted

In the case of `COc1c(B(O)O)cccc1-c1nc2ccc3[nH]ncc3c2c2c1CCCC2`, the growth [1] is reported as 13.9%, the growth [2] is reported as 7.44% (active) and the growth [3] is reported as 17%. The growth [4] was 29.5%, the growth [5] was 74.2% and the growth [6] was 6.76% (active). For the same compound, the growth [7] was 13.8%, the growth [8] was 19.3% and the growth [9] was 14.6%. For the same compound, the growth [10] was 50.7%, the growth [11] was 39.2% and the growth [12] was 7.15% (active). For the same compound, the growth [13] was 38.4%, the growth [14] was 8.47% (active) and the growth [15] was 2.24% (active). For the same compound, the growth [16] was 6% (active), the growth [17] was 53.3% and the growth [18] was 1.71% (active).
Work on `CCN(CC)C(Cl)=Nc1ccc(Cl)cc1` yielded a growth [1] of 84.3%, a growth [2] of 95.1% and a growth [3] of 106%. For the same compound, the growth [4] was 105%, the growth [5] was 108% and the growth [6] was 102%. The growth [7] was 109%, the growth [8] was 107% and the growth [9] was 101%. For the same compound, the growth [10] was 106%, the growth [11] was 102% and the growth [12] was 112%. For the same compound, the growth [13] was 100%, the growth [14] was 102% and the growth [15] was 101%. It also gave a growth [16] of 98.1%, a growth [17] of 101% and a growth [18] of 107%.
Work on `C=C(C)c1ccc(/C=N/NC(N)=S)cc1` yielded a growth [1] of 66.9%, a growth [2] of 72% and a growth [3] of 81.5%. The growth [4] was 120%, the growth [5] was 83.7% and the growth [6] was 125%. It also gave a growth [7] of 82.8%, a growth [8] of 101% and a growth [9] of 65.6%. For the same compound, the growth [10] was 97.8%, the growth [11] was 67.2% and the growth [12] was 99.4%. It also gave a growth [13] of 87%, a growth [14] of 97.9% and a growth [15] of 51.1%. It also gave a growth [16] of 84.5%, a growth [17] of 110% and a growth [18] of 55.4%.
For `COc1ccc(C(=O)c2cc(C)c(OC)c(C)c2)cc1OC(=O)CCl`, the growth [1] was 2.99% (active), the growth [2] was 11.2% and the growth [3] was 6.89% (active). For the same compound, the growth [4] was 39.6%, the growth [5] was 47.4% and the growth [6] was 20.6%. The growth [7] was 25.7%, the growth [8] was -15.5% (active) and the growth [9] was 44.4%. For the same compound, the growth [10] was 7.11% (active), the growth [11] was 62.7% and the growth [12] was 15.2%. For the same compound, the growth [13] was -23.5% (active), the growth [14] was 26.5% and the growth [15] was 19.2%. For the same compound, the growth [16] was 6.62% (active), the growth [17] was 27% and the growth [18] was 12.2%.
In the case of `C/C(=N\NC(=S)Nc1ccccc1)c1ccccn1`, the growth [1] is reported as 13.7%, the growth [2] is reported as 33.5% and the growth [3] is reported as 11.8%. It also gave a growth [4] of 35.6%, a growth [5] of 33.5% and a growth [6] of 40%. The growth [7] was 15.7%, the growth [8] was 9.49% (active) and the growth [9] was 64.1%. For the same compound, the growth [10] was 17.2%, the growth [11] was 28.7% and the growth [12] was 40.2%. The growth [13] was 59.6%, the growth [14] was 35% and the growth [15] was 18.7%. The growth [16] was 6.94% (active), the growth [17] was 48.1% and the growth [18] was 29.7%.
`COc1ccc2[nH]cc(C(c3ccc(Cl)cc3)N3CCCC3)c2c1` (centres undefined) was tested, and the growth [1] was 59.9%, the growth [2] was 85.9% and the growth [3] was 94.8%. It also gave a growth [4] of 101%, a growth [5] of 104% and a growth [6] of 109%. The growth [7] was 83.2%, the growth [8] was 99.5% and the growth [9] was 86.3%. It also gave a growth [10] of 97.9%, a growth [11] of 74% and a growth [12] of 65.9%. The growth [13] was 105%, the growth [14] was 112% and the growth [15] was 89.3%. For the same compound, the growth [16] was 96.5%, the growth [17] was 97% and the growth [18] was 101%.
`Cc1cc(-c2nnc(/C=C/c3ccc4c(c3)OCO4)o2)n[nH]1` gave a growth [1] of 18.7%, a growth [2] of 66.5% and a growth [3] of 91.5%. For the same compound, the growth [4] was 92.2%, the growth [5] was 96.8% and the growth [6] was 80.6%. The growth [7] was 40.7%, the growth [8] was 63.4% and the growth [9] was 80%. The growth [10] was 31.3%, the growth [11] was 60.9% and the growth [12] was 35.1%. The growth [13] was -25.4% (active), the growth [14] was 25.5% and the growth [15] was 31.7%. It also gave a growth [16] of 48.1%, a growth [17] of 75.8% and a growth [18] of 36.1%.
In the case of `Cc1ccc(-c2nc3ccccc3c(=O)n2/N=C/c2cccc3ccccc23)cc1`, the growth [1] is reported as 49.8%, the growth [2] is reported as 73.6% and the growth [3] is reported as 84.2%. For the same compound, the growth [4] was 102%, the growth [5] was 76.2% and the growth [6] was 76.4%. The growth [7] was 50.1%, the growth [8] was 71.6% and the growth [9] was 100%. For the same compound, the growth [10] was 78.6%, the growth [11] was 42.6% and the growth [12] was 80.1%. For the same compound, the growth [13] was 69.2%, the growth [14] was 93.9% and the growth [15] was 62.9%. The growth [16] was 71.5%, the growth [17] was 80.5% and the growth [18] was 69.1%.
